Screening results from PubChem BioAssay.
In the library only some 9.4% were active in any assay of this set; here they are far more common.
Rab9 promoter act: activators of Rab9 promoter; Potency, µM (titrated, usually from 9.22 µM), most hits filed as activators; actives 2.8% (n = 320,000); Huh7 Rab9 promoter-luciferase reporter, luminescence, 24 h; AID 485297; also: nearly all actives have a fitted effect of over 60% in size
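Huh7 reporter line, Rab9 promoter upstream of luciferase. Compound exposure 24 h at 37 °C in reduced-serum medium with 10% FBS. Read-out: luminescence.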
ELG1 genotoxic: inducers of genotoxicity in HEK293T ELG1-luciferase cells; HEK293T ELG1-luciferase reporter, luminescence, 16 h; Potency, µM (doses to about 46 µM), usual class: activators; actives 1.3% (n = 330,000); also: nearly all actives have a fitted effect of over 60% in size
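Quantitative HTS format in 1536-well plates. HEK293T ELG1-luciferase reporter cells receive test compound and are incubated 16 hr at 37 °C, 5% CO2; ONE-Glo added, 30 min room temperature, then luminescence read.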
NPC1 promoter act: activators of NPC1 promoter. Huh7 NPC1 promoter luciferase reporter, 24 h. Potency, µM (doses to about 9.22 µM), most hits filed as activators. actives 2.4% (n = 320,000). AID 485313; also: nearly all actives have a fitted effect of over 60% in size
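Cells: Huh7 expressing luciferase under the NPC1 promoter, 1500/well. Seeded 2 h, compound added, incubated 24 h at 37 °C. Luciferase reagent, 10 min ambient, then luminescence.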
SMN2 splice enh: increases expression of the SMN2 splice variant | HEK293 SMN2-luciferase splicing reporter, luminescence, 30-36 h | Potency, µM (doses to about 46.1 µM), hits mostly activators | actives 2.8% (n = 210,000) | AID 1458; also: nearly all actives have a fitted effect of over 55% in size
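qHTS luciferase splicing reporter: luminescence rises when SMN2 exon 7 is included in transfected HEK293 cells. Compound exposure lasted 30-36 h at 37C, with 4.5 mM final sodium butyrate as control, followed by a ONE-Glo read.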
ELG1 repair inh: inhibitors of ELG1-dependent DNA repair in HEK293T cells; HEK293T ELG1-luciferase reporter, luminescence, 16 h; DNA damage induced by 5-fluorouridine; AID 504467; Potency, µM (series often up to 46.1 µM), actives largely listed as inhibitors; actives 2.3% (n = 330,000); also: nearly all actives have a fitted effect of over 55% in size
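Overnight (16 hr) co-exposure of 2,000 cells/well to 5-fluorouridine and compound at 37 °C preceded detection. Luciferase was quantified via ONE-Glo luminescence; loss of signal denotes inhibition.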
FLuc modulator: inhibits or activates purified firefly luciferase, miR-21 counter-screen; purified FLuc, Km substrates, luminescence inhibition; actives 6.9% (n = 360,000); Potency, µM (highest dose often 57.5 µM), actives largely listed as inhibitors; P08659; also: nearly all actives have a fitted effect of over 55% in size
Target sequence (P08659 whole entry, looked up): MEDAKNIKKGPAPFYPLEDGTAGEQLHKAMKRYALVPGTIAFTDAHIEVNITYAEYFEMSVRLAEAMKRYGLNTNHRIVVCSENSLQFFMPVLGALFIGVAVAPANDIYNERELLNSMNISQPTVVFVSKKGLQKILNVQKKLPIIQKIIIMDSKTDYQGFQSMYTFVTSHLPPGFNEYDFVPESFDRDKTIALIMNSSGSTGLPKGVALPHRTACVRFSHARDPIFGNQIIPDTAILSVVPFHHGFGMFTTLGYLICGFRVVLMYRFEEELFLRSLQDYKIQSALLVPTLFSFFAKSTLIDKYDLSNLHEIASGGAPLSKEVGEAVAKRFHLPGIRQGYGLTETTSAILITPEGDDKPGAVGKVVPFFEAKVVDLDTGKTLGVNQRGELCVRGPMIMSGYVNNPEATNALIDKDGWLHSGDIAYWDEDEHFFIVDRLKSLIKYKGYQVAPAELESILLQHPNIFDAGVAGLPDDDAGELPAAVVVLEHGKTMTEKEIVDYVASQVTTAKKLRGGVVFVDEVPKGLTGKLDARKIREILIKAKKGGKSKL
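Biochemical qHTS of compounds, final roughly 60 µM downward over six points, against 10 nM purified firefly luciferase using Km concentrations of substrates (10 uM D-luciferin, 10 uM ATP) in Tris acetate pH 7.5 buffer; luminescence output.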
Each line names hits and unclear results; the compound was inactive in the other large screens. Calls follow the shape of the dose curve; as a rule, active = well fitted curve in the direction sought with a large enough effect; inconclusive = small, poorly fitted or top-dose-only effect, or another doubt; inactive = no such curve, though single readings can be large; an effect the other way counts as inactive or inconclusive.

Cc1ccc(C(=O)Cc2cc3ccccc3oc2=O)c(C)c1	Rab9 promoter act 0.79µM, ELG1 genotoxic inconclusive, NPC1 promoter act 1.4µM, ELG1 repair inh inconclusive, FLuc modulator 3µM (no result: SMN2 splice enh)
Cc1cccc(Nc2nnc(SCC(=O)NCc3cccs3)s2)c1C	none
CCOc1ccc(S(=O)(=O)N(C)c2ccc(OCC(=O)Nc3nc4ccccc4s3)cc2)cc1	ELG1 repair inh inconclusive
CCN(CC)S(=O)(=O)c1nnc(NC(=O)c2ccco2)s1	FLuc modulator 26.9µM (no result: SMN2 splice enh)
Cc1ccc(-c2cc(C(=O)OCC(=O)N(C)c3c(N)n(Cc4ccccc4)c(=O)[nH]c3=O)c3ccccc3n2)o1	ELG1 genotoxic inconclusive, ELG1 repair inh inconclusive, FLuc modulator 2.4µM (no result: SMN2 splice enh)
COc1ccc(/C=C/C2=C[C@]3(C)C[C@]2(C)[C@H](c2ccc(OC)cc2)CC3=O)cc1	none (no result: Rab9 promoter act, ELG1 genotoxic, NPC1 promoter act, ELG1 repair inh, FLuc modulator)
Cc1ccc(N=Nc2c(C)[nH]n(C(N)=S)c2=O)cc1	Rab9 promoter act 3.16µM, ELG1 genotoxic 16.4µM, NPC1 promoter act inconclusive, SMN2 splice enh 17.8µM, ELG1 repair inh inconclusive, FLuc modulator 2.69µM
COc1ccc(CNC(=O)c2nn(C)c3c2CS(=O)(=O)c2ccccc2-3)cc1	none (no result: SMN2 splice enh)
O=C(Nn1cnnc1)c1cc2c(s1)CCCC2	ELG1 repair inh inconclusive, FLuc modulator 21µM
CCCn1c(SCc2nc(-c3ccccc3C)no2)nnc1-c1ccc(Cl)cc1	none (no result: Rab9 promoter act, ELG1 genotoxic, NPC1 promoter act, ELG1 repair inh)
COc1ccc(CNc2ccc3c(c2)nc(C)n3C)cc1	Rab9 promoter act 1.41µM, ELG1 genotoxic inconclusive, NPC1 promoter act 2.51µM, SMN2 splice enh 11.2µM, ELG1 repair inh inconclusive, FLuc modulator 9.53µM
CCOc1ccc(NC(=O)Cn2nc3c(cc2=O)CC(C)CC3)cc1 (stereo not drawn)	none (no result: Rab9 promoter act, ELG1 genotoxic, NPC1 promoter act, SMN2 splice enh, ELG1 repair inh)
Cc1ccc2nc(SCc3nc(-c4ccc(Cl)cc4)no3)[nH]c2c1	none (no result: Rab9 promoter act, ELG1 genotoxic, NPC1 promoter act, ELG1 repair inh)
CC(C)N1CCc2c(sc(NC(=O)c3ccc(C(=O)c4ccccc4)cc3)c2C(N)=O)C1	ELG1 repair inh inconclusive, FLuc modulator inconclusive (no result: SMN2 splice enh)
Cc1ccc(-c2cc(C(=O)Nc3ccccc3C)c3ccccc3n2)o1	ELG1 repair inh inconclusive, FLuc modulator 8.5µM
COc1cc(NC(=O)c2ccc(S(=O)(=O)N(C)c3ccccc3)cc2)cc(OC)c1	ELG1 repair inh 23µM (no result: Rab9 promoter act, NPC1 promoter act, SMN2 splice enh, FLuc modulator)
NC(=O)Cn1nnc(-c2ccc(NC(=O)c3ccc(F)cc3)cc2)n1	Rab9 promoter act inconclusive, ELG1 genotoxic inconclusive, NPC1 promoter act inconclusive, SMN2 splice enh 14µM, ELG1 repair inh inconclusive, FLuc modulator inconclusive
CC(NC(=O)Cn1ncc(Cl)c(Cl)c1=O)C12CC3CC(CC(C3)C1)C2 (stereo not drawn)	ELG1 repair inh 18µM
COc1cccc(-c2cc3nc4c(c(N5CCC6(CC5)OCCO6)n3n2)CCC4)c1	ELG1 repair inh inconclusive, FLuc modulator 26.9µM
O=C(NN1C(=O)/C(=C/c2cccs2)SC1=S)c1ccccc1	none
O=C(O)[C@@H]1[C@@H]2C[C@@H]3[C@@H](OC(=O)[C@@H]31)[C@H]2Br	none (no result: Rab9 promoter act, ELG1 genotoxic, NPC1 promoter act, ELG1 repair inh, FLuc modulator)
CN(C)c1ccc(NC(=S)c2ccc3ccccc3n2)cc1	ELG1 genotoxic inconclusive, NPC1 promoter act inconclusive, ELG1 repair inh inconclusive, FLuc modulator 17µM (no result: SMN2 splice enh)
CCc1cccc(NC(=O)CNS(=O)(=O)c2ccc3nc(C)sc3c2)c1	none (no result: Rab9 promoter act, ELG1 genotoxic, NPC1 promoter act, ELG1 repair inh)
Cc1ccc2c(=O)cc(C(=O)Nc3ccc(S(=O)(=O)N4CCCCCC4)cc3)oc2c1C	none (no result: Rab9 promoter act, ELG1 genotoxic, NPC1 promoter act, ELG1 repair inh)
COc1cccc(NC(=O)CCNC(=O)Cn2ccc3ccccc3c2=O)c1	none
O=c1c(Cl)c(N2CCN(c3ccc(F)cc3)CC2)cnn1-c1nc2ccccc2s1	Rab9 promoter act inconclusive, ELG1 genotoxic inconclusive, SMN2 splice enh 12.6µM, ELG1 repair inh inconclusive, FLuc modulator 19µM
COc1cc(/C=N/NC(=O)c2ccncc2)ccc1OC(=O)c1cc(OC)c(OC)c(OC)c1	none (no result: SMN2 splice enh)
Cc1ccc(OCCn2c(C)nc3ccccc32)cc1	none (no result: SMN2 splice enh)
C/C(N)=C(/C#N)C(=O)COC(=O)c1cc2c(s1)CCC(C)C2 (stereo not drawn)	ELG1 genotoxic inconclusive, ELG1 repair inh inconclusive, FLuc modulator 16.9µM
